Compound activity as filed in PubChem BioAssay.
This is a sample that favours compounds with a hit; in the whole collection about 19% have one here.
uPA surface inh: inhibitors of cell surface uPA generation; 0.31% of 330,000 active; AID 540303; Potency, µM (doses to about 38.3 µM), without a hit: at the top dose activity change, negative = inhibition, usual class: inhibitors; cell surface uPA generation assay, qHTS; active = well fitted inhibition curve with a large enough effect; inconclusive = small, poorly fitted or top-dose-only effect; inactive = no such curve, though single readings can be large or run the other way; tested in mouse RAW 264.7 cells; also: potency is read from the fitted curve at half-maximal effect; nearly all actives have a fitted effect of over 55% in size
TDP1 cell noCPT: qHTS for Inhibitors of human tyrosyl-DNA phosphodiesterase 1 (TDP1): qHTS in cells in absence of CPT | DT40 Tdp1-/- hTDP1 cells, no CPT, ATP luminescence, 48 h | Potency, µM (highest dose often 46.2 µM), for the others: at the top dose activity change, negative = growth inhibition, hits mostly inhibitors | 15% of 420,000 active; also: potency is read from the fitted curve at half-maximal effect; nearly all actives have a fitted effect of over 55% in size
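Readout: luminescence from CellTiter-Glo after 30 min in the dark at RT. Cells: DT40 Tdp1-/- with stable hTDP1, 400/well. Exposure: compounds alone, ≥48 hr, 37 °C.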
HT1080-NT tox: kills 2HG-producing HT-1080-NT fibrosarcoma cells; 1.6% of 360,000 active; HT-1080-NT fibrosarcoma viability, CellTiter-Glo ATP luminescence, 48 h; Potency, µM (doses to about 46.1 µM), for inactives: at the highest dose activity, negative = less viability, usual class: cytotoxic;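 also: NT is the 2HG producing partner of a matched IDH1 knockdown line; potency is read from the fitted curve at half-maximal effect; 0% = DMSO-treated cells and -100% = media-only wells without cells; nearly all actives have a fitted effect of over 55% in size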
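Read-out is CellTiter-Glo luminescence after 10 minutes at room temperature, following 48 hours' compound treatment of HT-1080-NT cells (750 cells/well, RPMI, 5% FBS, 37 degrees C).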
HT1080 IDH1KD tx: HT-1080 IDH1 knockdown cell toxicity (counter line) | Potency, µM (doses to about 46.1 µM), without a hit: at the top dose activity, negative = toxicity, actives largely listed as cytotoxic | 2% of 360,000 active | HT-1080 IDH1 knockdown viability, ATP luminescence, 48 h | AID 686971;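 also: potency is read from the fitted curve at half-maximal effect; 0% = DMSO wells and -100% = cell-free medium wells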
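Viability of IDH1-knockdown HT-1080 fibrosarcoma cells was assessed by CellTiter-Glo after 48 h at 37 °C with titrated compound; concentration-effect curves were classified by fit quality and response size.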
IL1B secr inh: inflammasome signaling inhibition, IL-1 beta readout | AID 743279 | activity change, % at 57.5 µM | 4.7% of 360,000 active | THP-1 LPS/ATP IL-1B secretion, AlphaLISA, 16 h; active compounds read low; in the data active = activity change below about -50%; inconclusive = mostly about -30% to -49%
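Secreted IL-1B measured by AlphaLISA bead assay after 16 h compound exposure of THP-1 cells; compounds (final up to 57.5 uM) added 1 h before LPS (250 ng/mL) and ATP (1.25 mM) stimulation; lower signal means less secretion.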
DT40 TDP1 CPT: growth inhibition of DT40 Tdp1-/-;hTDP1 cells with camptothecin (screen for TDP1 inhibitors). chicken DT40 Tdp1-/-;hTDP1 cells + 20 nM CPT, ATP luminescence, 48 h. Potency, µM (top dose mostly 46.2 µM), for the others: at the highest dose activity change, negative = growth inhibition, most hits filed as inhibitors. 12% of 420,000 active. AID 686979; also: potency is read from the fitted curve at half-maximal effect; nearly all actives have a fitted effect of over 55% in size
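Chicken DT40 Tdp1-/- cells stably complemented with human TDP1 were seeded at 400 cells/well in medium containing 20 nM camptothecin, exposed to pin-transferred compounds, and grown at 37 °C for at least 48 hr. Viability was read as ATP luminescence.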
The depositor's hits bear a star; u = inconclusive; x = no result shown; [ ] = another dose, or the depositor's remark. Unless noted, calls follow the shape of the dose curve; as a rule, active = well fitted curve in the direction sought with a large enough effect; inconclusive = small, poorly fitted or top-dose-only effect, or another doubt; inactive = no such curve, though single readings can be large; an effect the other way counts as inactive or inconclusive. Unless noted, % is scaled to controls: 0 for no effect and ±100 for the full control effect.

SMILES	uPA surface inh	TDP1 cell noCPT	HT1080-NT tox	HT1080 IDH1KD tx	IL1B secr inh	DT40 TDP1 CPT
Cc1cc(NC(=O)CSc2nnc(C(F)(F)F)n2C)no1	0%	-9%	4%	10%	-15	-13%
O=C(NCCc1nc2ccccc2[nH]1)/C(=C/c1ccc2c(c1)OCO2)NC(=O)c1ccccc1Cl	3%	u	1%	6%	-84*	u
Cc1sc2nc(CN(C(=O)NC3CCCCC3)C3CCCCC3)[nH]c(=O)c2c1C	7%	21µM*	-22%	17%[9.24 µM]	-29	18µM*
CCOC(=O)N1CCC(NC(=O)c2cc(C(=O)NC3CCN(Cc4ccccc4)CC3)ccc2CO)CC1	-1%	-24%	-3%	1%	-8	1.8µM*
CC(C)c1cc(CN2C(C)COCC2C)cc(C(C)C)c1O (stereo not given)	-4%	u	1%	0%	-18	21µM*
CC(C)NC(=O)c1ccc2c(c1)N(CC(=O)N1CCCCC1)C(=O)C(C)(C)O2	-3%	-23%	19%	-4%	-5	-2%
CN(Cc1ccccc1)C(=O)C1CCN(S(=O)(=O)Cc2ccccc2)CC1	x	-20%	x	x	x	-2%
CN(C)c1ccc(-c2sc(Nc3ccccc3)n[n+]2-c2ccc(F)cc2)cc1	10%	u	-2%	-4%	44	u
C=CCN(c1ccccc1OC)S(=O)(=O)c1cccc(C(=O)NCc2ccco2)c1	-1%	17%	0%	-8%	55	0%
Cc1cc2nc(-c3ccc(NC(=O)c4ccccc4F)cc3)oc2cc1C	x	8.2µM*	x	x	x	u
C/C(=N/NC(=O)c1ccoc1C)c1ccc(N2CCOCC2)cc1	-15%	-17%	30%	18%	-4	-3%
COC(=O)NCC(c1cccnc1)N1CCN(c2ccccc2F)CC1 (stereo not given)	0%	7%	-1%	1%	6	2%
COc1ccc(OCCN2CCC(C(=O)NC(C)c3cccc4ccccc34)CC2)cc1 (stereo not given)	x	u	-12%	5%	-23	u
Cc1cccc(NC(=O)CSc2nc3c(oc4ccccc43)c(=O)n2-c2ccccc2)c1C	x	21µM*	x	x	x	u
Cc1ccc(-c2ccccc2[C@@H]2C[C@H]3CN(C)C(=O)[C@]34CCCN24)o1	0%	0%	4%	-5%	-10	13%
CCOC(=O)C1CCCN(C(=O)Cn2nc(CC)n3c(cc4sccc43)c2=O)C1 (stereo not given)	-2%	u	-14%	2%	-10	u
COc1ccc(S(=O)(=O)N2CCOCC2)cc1NC(=O)[C@@H]1CCCN1C(=O)c1cccs1	-2%	-14%	4%	5%	15	-2%
CCN(CC)c1ccc2nc3ccccc3[n+](CC)c2c1	-17%	1.8µM*	26µM*	23µM*	-101*	5.2µM*
CN(C)c1ncnc2ccc(-c3cccnc3)cc12	x	23µM*	x	x	x	12µM*
CC1NC(=O)NC1CCCCCC(=O)Nc1ccc(F)c(Cl)c1 (stereo not given)	2%	-21%	-1%	-5%	-116*	6%
CN1CCN(C(=O)c2cnn(-c3cccc(Cl)c3)c2C2CCN(C(=O)OC(C)(C)C)CC2)CC1	x	-22%	x	x	x	-1%
Nn1cnnc1N/N=C/c1ccc(Cl)c([N+](=O)[O-])c1	-13%	-20%	u	21µM*	-15	-30%
COc1ccccc1CCNC(C)CCc1ccc(O)cc1 (stereo not given)	0%	-20%	5%	-1%	-3	u
